# The sample as a whole holds a higher share of hits than the screen did.
# Pf apPOL block: Pf-apPOL DNA polymerase inhibition. Recombinant Pf-apPOL, molecular beacon fluorescence, 1.5 h. inhibition, % at 10 µM. 210,000 tested, 0.25% active
# mHTT-CaM PPI inh: mHTT-calmodulin interaction abrogation. P42858. AlphaScreen His-mHTT/GST-CaM binding, luminescence. inhibition, % at 15 µM. 190,000 tested, 3.6% active. AID 1671202;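 note: 0% = both proteins with DMSO and 100% = one protein alone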
# The depositor's hits bear a star; · = not tested or not shown. Cut-off read from the data, not from the text of the source: active = inhibition above about 50%; inactive = the rest.
SMILES,Pf apPOL block,mHTT-CaM PPI inh
COc1ccc(NC(=O)Cc2c[nH]c3ncccc23)cc1,4,27
O=C(O)c1ccc(S(=O)(=O)c2ccccc2)cc1,-10,4
O=C(N1CCC(n2nc(-c3ccsc3)ccc2=O)CC1)C1(c2ccccc2)CC1,-2,-1
CCOc1c(O)ccc(/C=C2\C(=O)Nc3ccc(Br)cc32)c1[N+](=O)[O-],-23,94*
Cc1cc(=O)n2nc(N)sc2n1,·,-4
COc1ccc(Br)cc1C1C=C(c2cccs2)Nc2nnnn21 (stereo not given),5,2
CCSc1nnc(NC(=O)CSc2nnc(-c3ccco3)c(-c3ccco3)n2)s1,3,81*
Cc1cc(NC(=O)C(=O)NCCN2CCN(c3ccccc3F)CC2)no1,-3,-6
O=C(Nc1ccccn1)C12CC3CCC(CC(C3)C1)C2,7,-5
COC(=O)Oc1c(Cl)cc2oc(=O)sc2c1Br,2,93*
Cc1ccc(OCC(O)CNC(C)(C)C)cc1C (stereo not given),0,0
Cc1ccc(C2=NN(C(=O)CN3CCOCC3)C(c3ccccc3F)C2)cc1 (stereo not given),-6,40
O=C(CN1C(=O)C(c2ccccc2)=NC12CCCCC2)Nc1cccc(Cl)c1,-11,89*
COc1ccc(CNc2ccc3cn[nH]c3c2)cc1Br,-5,71*
Cc1ccnc(Nc2nc(CC(=O)NCCc3cccs3)cs2)c1,-18,15
Cc1nc2nc(SCC(=O)NC3CC3)nn2c(C)c1Cc1c(F)cccc1Cl,2,4
Cc1ccc(C)c(NC(NC(=O)c2cc([N+](=O)[O-])cc([N+](=O)[O-])c2)C(Cl)(Cl)Cl)c1 (stereo not given),2,70*
Cc1cccc(C(=O)Nc2ccc(I)cc2)c1,77*,-32
O=C(NCCOc1ccc(-c2ccccn2)nn1)c1cc(Cl)ccc1Cl,3,100*
COc1ccc(NC(=O)[C@@H]2CC=C[C@@H]3CCN(Cc4ccccc4)C(=O)[C@@H]32)cc1,-4,2
N#CC(=Cc1ccc(Cl)cc1Cl)C(=O)O,9,·
Cc1ccc(-c2nc(C=Nc3ccccn3)c(O)o2)cc1,-2,9
COCCn1cc2c3c(cccc31)CN(C(=O)c1ccccc1OC)CC2,-4,52*
CC(C)n1c(=O)oc2cc(-c3noc(CCc4ccccc4)n3)ccc21,0,-24
O=C(CN1CCN(C(=O)c2ccco2)CC1)Nc1c2c(nc3c1CCC3)CCCC2,-3,2
SMILES,Pf apPOL block,mHTT-CaM PPI inh
COc1cc(NC(=O)c2nc(-c3cccc(F)c3)n3c2CCCCC3)cc(OC)c1OC,6,65*
CCCc1cc(C2CCCN2C(=O)Nc2ccsc2C(=O)OC)no1 (stereo not given),3,-6
Cc1cc(F)ccc1NC(=O)Cc1nnc(-c2ccc3ncccc3c2)o1,-3,2
CC1=CC(=O)C(n2nnc([N+](=O)[O-])n2)C(c2ccccc2)C1 (stereo not given),-3,6
O=C(Cc1c[nH]c2ncccc12)NCc1cccs1,0,-12
O=C(NCc1cccc(Br)c1)C1CCN(c2nnc(-c3ccccc3)o2)CC1,-7,26
Cc1cc(C)n2nc(SCC(=O)Nc3ccc(C)c(Cl)c3)nc2n1,-9,51*
Cc1ccc(NC(NC(=O)c2cccs2)C(=O)c2ccccc2)cc1C (stereo not given),-1,-3
COc1ccc(CNc2ccc(C)c(C)c2)c(OC)c1,-5,58*
O=C(Nc1cccc(F)c1)c1cnc(-c2ccc(F)cc2)nc1-c1ccncc1,64*,3
O=C(CCC(=O)N1CC2CCCN2c2ccccc21)NCCN1CCCCCC1 (stereo not given),-5,41
COc1ccc(OC)c(CN2CCc3nc(N4CCN(c5ncccn5)CC4)ncc3C2)c1,0,99*
Cc1cccc(C2CC(=O)Nc3c2c(C)nn3-c2nc3ccccc3s2)c1 (stereo not given),-3,3
CCOc1cccc(CNC(=O)C2CCc3sc(C(=O)N4CCOCC4)cc3C2)c1 (stereo not given),-7,0
O=C(Nc1ccccc1N1CCCN(Cc2cccc(F)c2)C1=O)C1CCC1,-3,2
Cn1c(N2CCCC(C(=O)N3CCN(c4ccccn4)CC3)C2)cc(=O)n(C)c1=O (stereo not given),3,-2
CC(=O)N1CCC2(CC1)N=C(c1cc(Cl)ccc1O)CC(c1ccc(F)cc1)N2 (stereo not given),-3,100*
NC(=O)c1nn2c(C(F)(F)F)cc(-c3ccc(Cl)cc3)nc2c1Cl,1,0
COc1cc(C(C[N+](=O)[O-])c2c(C)[nH]c3ccccc23)cc(OC)c1OC (stereo not given),7,42
C=CCNC(=O)c1cnn2c(C(F)(F)F)cc(-c3ccccc3)nc12,-4,51*
CC(=O)Nc1ccc2c(c1)C1C=CCC1C(c1ccccc1[N+](=O)[O-])N2 (stereo not given),6,65*
CC[C@@H]1C(=O)[C@H](Cc2ccccc2)[C@H]2CCCC(=O)N3CC[C@@H]1[C@@H]23,-1,17
Cc1ccc(C(O)C#CC23CC4CC(CC(C4)C2)C3)o1 (stereo not given),3,87*
Cc1c(Cc2ccccc2)sc(NC(=O)Nc2ccccc2)c1C(N)=O,-6,17
CCOC(=O)c1c(C)oc2cc(Br)c(OC(=O)c3cc(OC)c(OC)c(OC)c3)cc12,-7,-3
SMILES,Pf apPOL block,mHTT-CaM PPI inh
Cc1ccc(F)cc1S(=O)(=O)N1CCC2(C1)C(=O)Nc1ccccc12 (stereo not given),1,8
CC(C)C[C@@H](COCc1ccc(Cl)cc1)N1CCN(C(=O)c2ccc(C(F)(F)F)cc2)CCC1=O,-1,99*
CC1=Nc2ccccc2NC(=O)C1Cc1ccccc1 (stereo not given),-9,91*
O=C(NCCCCc1ccccc1)c1ccc(Cl)cc1Cl,-12,-38
CCOC(=O)N1CCC(NC=C(C(C)=O)S(=O)(=O)c2ccc(Cl)cc2)CC1,-35,·
O=C(Nc1ccc(-c2nc3ncccc3o2)cc1)c1cccc(F)c1,1,0
COc1cccc(C2SCC(=O)N2c2ccc(C)c(F)c2)c1OC (stereo not given),0,-7
COc1cc(NC(=O)C(Cl)Cl)cc(OC)c1,-8,3
Cc1[nH]c2ccccc2c1C=Nc1c(-c2ccco2)nc2ccccn12,-3,91*
CCCCNC(=O)C1CCCN(c2ccc(N3CCOCC3)nn2)C1 (stereo not given),-4,0
O=C1OCC2=C1C(c1ccc(F)cc1)Sc1ccccc1N2 (stereo not given),1,2
COc1ccccc1CNS(=O)(=O)c1ccc(F)c(C(=O)Nc2ccc(C)c(Cl)c2)c1,0,70*
Cc1ccc(-c2nc(C(=O)NC(C)C)c3n2CCCCC3)cc1,-2,20

# Assay outcomes as filed in PubChem.
